Data: PubChem BioAssay (NCI)
The panel holds about 83,000 compounds, 20% with a hit somewhere; the sample as a whole holds those more often.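 Assay: single dose, 48 h. Readout: percent growth (0 = no net growth; negative = cell death). Active: <10.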 A number with no mark means an inactive call. Calls of active or inactive are those of the source.

Assays:
Experiment in all cases: NCI-60 one-dose screen, 48 h (100 = growth as untreated, 0 = no growth, -100 = all killed)
Settings in all cases: 10 µM
T-47D breast = system: T-47D breast
BT-549 breast = system: BT-549 breast
MDA-MB-435 melanoma = system: MDA-MB-435 melanoma
SW-620 colon = system: SW-620 colon
MCF7 breast = system: MCF7 breast
HCT-116 colon = system: HCT-116 colon
HCC-2998 colon = system: HCC-2998 colon
KM12 colon = system: KM12 colon

Compound | growth (T-47D breast) | growth (BT-549 breast) | growth (MDA-MB-435 melanoma) | growth (SW-620 colon) | growth (MCF7 breast) | growth (HCT-116 colon) | growth (HCC-2998 colon) | growth (KM12 colon)
CN(C)CCC1(c2ccccc2)CCN(C)C1=O (stereo not given) | 104% | 106% | 105% | 103% | 106% | 110% | 108% | 103%
Nc1ccc(/C=N/Nc2ccnc3c(O)cccc23)c2cccnc12 | 98.3% | 80.2% | 46.8% | 7.41% (active) | 31.7% | -0.0751% (active) | 60.8% | 43.3%
O=C(Nc1cc(Cl)cc2c1-c1ccc(Cl)cc1C2O)C(Cl)Cl (stereo not given) | 54.1% | 95.3% | 79.2% | 79.5% | 64.5% | 51.1% | 95.2% | 76.4%
C=CCNCCN1C(=O)c2ccc3c4c(ccc(c24)C1=O)C(=O)N(CCNCC=C)C3=O | -51.5% (active) | 21.8% | -85.2% (active) | -50.3% (active) | -60.1% (active) | -23% (active) | -81.2% (active) | -53.7% (active)
CC(C1=C(CN(C(=O)Cc2cn(-c3ccccc3)nc2-c2ccc(Cl)cc2)C(C)C)Cc2ccccc21)c1ccccn1 (stereo not given) | 40.6% | 88% | 70.1% | 75.8% | 41.2% | 31.9% | 68% | 54.8%
O=C(CCC(C(=O)c1ccccc1)c1ccccc1)c1ccccc1 (stereo not given) | 66.6% | 54.5% | 4.52% (active) | 41.9% | 72% | 50.3% | 76.6% | 34.5%
COc1ccc(-c2nn(-c3cccc(Cl)c3)cc2-c2nc(N)[nH]c(=O)c2C#N)cc1 | 58.7% | 64% | 2.16% (active) | 83.2% | 51% | 58% | 80.9% | 56%
O=S(=O)(Oc1ccc(-c2ccc3sccc3c2)cc1)c1ccccc1 | 102% | 101% | 97.5% | 100% | 77.5% | 105% | 93.4% | 110%
Cc1nc2n(c(=O)c1CCN1CCC(c3noc4cc(F)ccc34)CC1)CCC[C@@H]2O | 84.1% | 99.4% | 98.8% | 101% | 84.7% | 99.5% | 109% | 99.9%
CCOC(=O)c1cc(C(=O)c2cc(OC)c(OC)c(OC)c2)n2c1ccc1c3cccnc3ccc12 | 50.7% | 68.9% | 8.8% (active) | 23.6% | 28.8% | 21.6% | 81.9% | 41.5%
CN1CCc2c(sc3nc4n(-c5ccc(Cl)cc5)c(=O)[nH]n4c(=O)c23)C1 | 87.6% | 94% | 103% | 109% | 91.7% | 89.1% | 102% | 100%
C=C(NC(=O)C(=C)NC(=O)c1csc(C2=NC3c4csc(n4)C4NC(=O)c5csc(n5)C(C(C)(O)C(C)O)NC(=O)C5CSC(=N5)C(=CC)NC(=O)C(C(C)O)NC(=O)c5csc(n5)C3(CC2)NC(=O)C(C)NC(=O)C(=C)NC(=O)C(C)NC(=O)C(C(C)CC)NC2C=Cc3c(C(C)O)cc(nc3C2O)C(=O)OC4C)n1)C(N)=O (stereo not given) | 40.4% | 0.0683% (active) | 4.84% (active) | 1.83% (active) | 16.7% | -70.9% (active) | 79.3% | 28.3%
CCOC(=O)c1cc(C(=O)c2cc(OC)cc(OC)c2)n2ncc3ccccc3c12 | 12.8% | 27.3% | 4.07% (active) | 8.21% (active) | 15.9% | 4.23% (active) | 69.1% | 25.9%
Nc1nc(Cl)nc2c1ncn2C1O[C@H](CO)[C@@H](O)[C@@H]1F (stereo not given in full) | 49.3% | 20.4% | 41.5% | 49.7% | 30.7% | 25.3% | 57.3% | 51.4%
O=C(CI)OCC(COC(=O)CI)OC(=O)CI | 35.4% | 74.6% | 91.5% | 27.5% | 56.1% | 56.3% | 102% | 102%
